Laboratory results from PubChem BioAssay AID1159580 (chemical genetic matrix, 2015).
Values joined by “and” are separate entries in the source; they are usually repeats but may differ in a detail not shown here. Equal entries are not always repeated. The whole screen tested about 5,500 compounds, of which about 2,000 (36%) were called active. Inconclusive results (about 18%) are left out. No stated cut-off is given here; in the data, active means normalized growth mostly below about 0.91 (no sharp cut-off); inconclusive means no clear call, values can overlap the other calls; inactive means mostly above about 0.92. The list shows a part of the results.

Assay: chemical genetic growth profiling, strain panel (AID 1159580);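 further: tested at 20 µM; growth read once vehicle control cultures reached saturation at 30 °C; 1 = growth at the plate median or of vehicle wells; lower values mean less growth of the strain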
Conditions: S. cerevisiae deletion strains, growth OD

Measured: normalized growth

Nc1ccn(C2O[C@H](CO)[C@@H](O)[C@@H]2O)c(=O)n1 (stereo partly drawn)
inactive: locus YAL021C, strain ccr4, hits give low values 0.997 | locus YAL026C, strain drs2, hits give low values 0.974 | locus YAL030W, strain snc1, hits give low values 0.999 | locus YBL061C, strain skt5, hits give low values 1.01 | locus YBR009C, strain hhf1, hits give low values 0.972 | locus YBR021W, strain FUR4, hits give low values 1.02 | locus YBR023C, strain chs3, hits give low values 1.02 | locus YBR171W, strain sec66, hits give low values 0.994 | locus YBR229C, strain ROT2, hits give low values 1.01 | locus YBR231C, strain swc5, hits give low values 0.999 | locus YBR279W, strain paf1, hits give low values 0.998 | locus YCL011C, strain gbp2, hits give low values 1 | locus YCL016C, strain dcc1, hits give low values 1.05 | locus YCL029C, strain bik1, hits give low values 1 | locus YCL061C, strain MRC1, hits give low values 1.01 | locus YCL069W, strain vba3, hits give low values 0.979 | locus YCR088W, strain abp1, hits give low values 0.986 | locus YDL005C, strain med2, hits give low values 0.989 | locus YDL035C, strain GPR1, hits give low values 1.03 | locus YDL040C, strain nat1, hits give low values 0.984 | locus YDL074C, strain BRE1, hits give low values 1.01 | locus YDL101C, strain DUN1, hits give low values 1 | locus YDL185W, strain tfp1, hits give low values 0.991 | locus YDL192W, strain arf1, hits give low values 0.998 | locus YDR001C, strain nth1, hits give low values 0.989 | locus YDR069C, strain doa4, hits give low values 0.984 | locus YDR101C, strain arx1, hits give low values 1.02 | locus YDR137W, strain rgp1, hits give low values 1.01 | locus YDR159W, strain sac3, hits give low values 0.961 | locus YDR162C, strain NBP2, hits give low values 1.02 | locus YDR195W, strain ref2 0.997 | locus YDR297W, strain sur2, hits give low values 0.986 | locus YDR318W, strain mcm21, hits give low values 1 | locus YDR334W, strain swr1, hits give low values 0.987 | locus YDR335W, strain msn5, hits give low values 0.997 | locus YDR388W, hits give low values 0.994 | locus YDR392W, strain spt3, hits give low values 0.943 | locus YDR502C, strain sam2, hits give low values 1.02 | locus YEL003W, strain gim4, hits give low values 0.973 | locus YEL037C, strain rad23, hits give low values 0.973 | locus YEL061C, strain CIN8 (second series), hits give low values 0.976 | locus YEL061C, strain CIN8, hits give low values 1.01 | locus YER015W, strain faa2, hits give low values 1.01 | locus YER016W, strain bim1, hits give low values 1.01 | locus YER110C, hits give low values 1 | locus YER111C, strain swi4, hits give low values 0.987 | locus YER155C, strain BEM2 (second series), hits give low values 0.969 | locus YER155C, strain BEM2, hits give low values 1.01 | locus YER167W, strain BCK2, hits give low values 1.01 | locus YFR010W, strain ubp6, hits give low values 0.976 | locus YGL078C, strain dbp3, hits give low values 0.995 | locus YGL086W, strain mad1, hits give low values 1 | locus YGL167C, strain pmr1, hits give low values 1.01 | locus YGL173C, strain kem1, hits give low values 1 | locus YGL227W, strain vid30, hits give low values 0.995 | locus YGL240W, strain doc1, hits give low values 1 | locus YGL248W, strain PDE1, hits give low values 0.987 | locus YGL253W, strain hxk2, hits give low values 1 | locus YGR135W, strain pre9, hits give low values 0.983 | locus YGR252W, strain gcn5, hits give low values 1 | locus YHR013C, strain ard1, hits give low values 1.02 | locus YHR027C, strain rpn1, hits give low values 0.996 | locus YHR030C, strain SLT2, hits give low values 1.01 and 1.02 | locus YHR079C, strain IRE1 (second series), hits give low values 0.996 | locus YHR079C, strain IRE1, hits give low values 1.02 | locus YHR094C, strain hxt1, hits give low values 0.996 | locus YHR129C, strain ARP1, hits give low values 1.01 | locus YHR142W, strain chs7, hits give low values 1.01 | locus YHR200W, strain rpn10, hits give low values 1 | locus YIL066C, strain RNR3, hits give low values 1.01 | locus YIL073C, strain SPO22, hits give low values 1.01 | locus YIL125W, strain kgd1, hits give low values 0.997 | locus YIR030C, strain dcg1, hits give low values 1.01 | locus YJL092W, strain hpr5, hits give low values 0.985 | locus YJL095W, strain BCK1 (second series), hits give low values 1 | locus YJL095W, strain BCK1, hits give low values 0.977 and 1.01 | locus YJL115W, strain asf1, hits give low values 0.978 | locus YJL129C, strain trk1, hits give low values 1.01 | locus YJL134W, strain LCB3, hits give low values 1 | locus YJL154C, strain vps35, hits give low values 0.981 | locus YJL164C, strain tpk1, hits give low values 0.989 | locus YJL166W, strain qcr8, hits give low values 1.02 | locus YJL168C, strain set2, hits give low values 1 | locus YJL187C, strain SWE1 (second series), hits give low values 0.997 | locus YJL187C, strain SWE1, hits give low values 0.994 | locus YJR043C, strain POL32, hits give low values 1.03 | locus YJR066W, strain TOR1, hits give low values 0.99 | locus YJR075W, strain HOC1, hits give low values 1.01
